# Source: PubChem
# Only some compounds are listed: those with a hit (about 1.2% of all), similar ones and a draw of the others.
# RGS8-Gao reg = modulates binding of RGS8 to human Galphao | AID 1423 | multiplexed bead flow cytometry; actives lie on both sides | hit rate 0.34% among 220,000 | response (percent of control binding), % at 10 µM; in the data active = response below about 60% or above about 140%; inactive = in between;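 note: Galphao activated as the GDP aluminium fluoride complex binding bead-coupled RGS8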
# Target sequence (P09471 whole entry, looked up): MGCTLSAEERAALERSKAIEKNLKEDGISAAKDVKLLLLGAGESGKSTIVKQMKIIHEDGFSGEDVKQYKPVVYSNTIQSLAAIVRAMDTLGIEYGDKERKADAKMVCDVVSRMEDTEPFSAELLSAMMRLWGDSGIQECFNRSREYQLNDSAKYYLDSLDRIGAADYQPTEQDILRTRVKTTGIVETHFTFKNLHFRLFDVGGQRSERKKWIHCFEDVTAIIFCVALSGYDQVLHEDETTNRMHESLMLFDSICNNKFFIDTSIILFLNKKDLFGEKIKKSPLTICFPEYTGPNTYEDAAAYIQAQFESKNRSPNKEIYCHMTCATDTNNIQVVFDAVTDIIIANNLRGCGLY
# GSH bead fluor = compound fluoresces at 488/530 nm on GSH beads | GSH beads flow cytometry, compound fluorescence 488/530 nm; hits give high values | fluorescence (KMESF) at 10 µM | hit rate 0.25% among 190,000 | AID 1776; in the data active = fluorescence above about 89;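 note: glutathione beads carrying GST-tagged Bcl family fusion proteins plus one bare bead set; values are compound well signal with DMSO vehicle wells as background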
# RGS16-Gao HTS = modulates binding between human RGS16 and Galphao; O15492+P09471; bead-based flow cytometry RGS16-Galphao binding, fluorescence; actives lie on both sides; binding response (% of control), % at 10 µM; hit rate 0.38% among 220,000;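 note: Galphao activated by GDP with aluminum fluoride before binding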
# Target sequence (O15492 whole entry, looked up): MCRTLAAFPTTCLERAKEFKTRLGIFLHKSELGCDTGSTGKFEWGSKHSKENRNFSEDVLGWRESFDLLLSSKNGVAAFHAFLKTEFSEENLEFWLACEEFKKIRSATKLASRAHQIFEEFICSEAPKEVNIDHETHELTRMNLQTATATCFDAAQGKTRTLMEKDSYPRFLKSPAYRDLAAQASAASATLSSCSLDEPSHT
# Target sequence (P09471 whole entry, looked up): as the sequence (P09471 whole entry, looked up) above
# Avidin fluor = avidin bead compound fluorescence profile. fluorescence (KMESF) at 10 µM. hit rate 0.38% among 220,000. Avidin beads, compound fluorescence 488/530 nm, flow cytometry; hits give high values; in the data active = fluorescence above about 47
# RGS4-Gao reg = human RGS4-Galphao interaction regulation; hit rate 0.33% among 220,000; binding response (% of control), % at 10 µM; Multiplexed bead flow cytometry, RGS4-Galphao binding; actives lie on both sides; P09471; in the data active = binding response below about 49% or above about 150%; inactive = in between;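 note: fluorescent Galphao activated with aluminum fluoride binding bead-coupled RGS4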
# RGS7-Gao reg = modulates binding of RGS7 to human Galphao | P09471 | Multiplexed bead flow cytometry; actives lie on both sides | hit rate 0.35% among 220,000 | binding response (% of control), % at 10 µM | AID 1439; in the data active = binding response below about 49% or above about 150%; inconclusive = no clear call, values can overlap the other calls; inactive = in between;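 note: fluorescent Galphao held in activated GDP-AlF4 state binding bead-coupled RGS7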
# RGS-Gao = RGS4-Galphao interaction regulator (human); shares compounds with RGS16-Gao HTS; multiplexed bead flow cytometry, RGS–Galpha-o binding; RGS4–Galpha-o binding response, % at 10 µM; AID 1504; hit rate 99% among 1,600;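 note: fluorescently labeled Galpha-o bound to GDP with aluminium fluoride binding biotinylated RGS beads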
# Avidin counter = interferes with biotinylated probe binding to avidin beads; inhibition, % at 10 µM; shares compounds with RGS16-Gao HTS; AID 1783; 1,700 tested, under 10 active; streptavidin beads, fluorescein-biotin binding, flow cytometry;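 active = inhibition above 50%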;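 note: median green fluorescence of gated singlet beads compared with DMSO control wells; 0% = DMSO wells and 100% = complete loss of bead fluorescence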
# RGS8-Gao single = RGS8-Galphao interaction regulation, single point confirmation. shares compounds with RGS16-Gao HTS. bead-based flow cytometry RGS8-Galphao binding, fluorescence; actives lie on both sides. binding response (% of control), % at 10 µM. hit rate 3% among 1,700; in the data active = binding response below about 72% or above about 130%; inactive = in between;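 note: Galphao activated as GDP AlF4 complex before binding bead RGS8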
# RGS7-Gao confirm = confirmation of regulators of human RGS7-Galphao interaction. shares compounds with RGS16-Gao HTS. bead-based flow cytometry RGS7-Galphao binding; actives lie on both sides. response (percent of control binding), % at 10 µM. hit rate 7.8% among 1,700. AID 1837; in the data active = response below about 75% or above about 130%; inactive = in between;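 note: fluorescent Galphao activated with GDP and aluminum fluoride binding bead-coupled RGS7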
# RGS16-Gao conf = RGS16-Galphao interaction regulation, single point confirmation; hit rate 4% among 1,700; shares compounds with RGS16-Gao HTS; bead-based flow cytometry, RGS16-Galphao binding; actives lie on both sides; response (% of control binding), % at 10 µM; in the data active = response below about 74% or above about 130%; inactive = in between;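 note: Galphao activated as the GDP aluminium fluoride complex binding bead-coupled RGS16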
# RGS4-Gao single = confirmation of regulators of human RGS4-Galphao interaction; binding response (% of control), % at 10 µM; hit rate 4% among 1,700; shares compounds with RGS16-Gao HTS; RGS4-Galphao binding, multiplexed bead flow cytometry; actives lie on both sides; in the data active = binding response below about 74% or above about 130%; inactive = in between
# RGS19-Gao single = RGS19-Galphao interaction regulation, single point confirmation | AID 1841 | bead-based flow cytometry RGS19-Galphao binding; actives lie on both sides | shares compounds with RGS16-Gao HTS | response (percent of control binding), % at 10 µM | hit rate 5% among 1,700; in the data active = response below about 50% or above about 160%; inactive = in between;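 note: 100% = no compound control and 0% = blank background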
# Starred values were filed as active, the others as inactive; ? = inconclusive; / = not tested or not shown; [ ] = another dose, or the depositor's remark. Unless noted, the rule behind the calls is not given here.
SMILES,RGS8-Gao reg,GSH bead fluor,RGS16-Gao HTS,Avidin fluor,RGS4-Gao reg,RGS7-Gao reg,RGS-Gao,Avidin counter,RGS8-Gao single,RGS7-Gao confirm,RGS16-Gao conf,RGS4-Gao single,RGS19-Gao single
O=C(/C=C/c1cccc([N+](=O)[O-])c1)Nc1cccc(NC(=O)c2cccs2)c1,102.9,14,105.3,15,100.1,99.1,/,/,/,/,/,/,/
Oc1ccc(Nc2nc3ccccc3nc2Nc2ccc(O)cc2)cc1,109.7,24,169.7,80*,165.0*[activator],161.0*[activator],/,0.2,95.4,83.8,90.2,87.2,80.9
Cc1nn(-c2ccccc2)c(Cl)c1/C=N/NC(=O)c1ccncc1,98.7,/,92.4,4,93.5,?,/,/,/,/,/,/,/
C=C(C)CNC(=S)Nc1cccc(N)n1,99.3,18,99.0,10,99.3,?,/,/,/,/,/,/,/
CC(=O)c1cccc(NC(=O)C(C)N(C)CC(=O)Nc2ccc(Cl)cc2)c1 (stereo not drawn),98.5,/,94.7,7,98.7,?,/,/,/,/,/,/,/
CC(NC(=O)c1sc2cc([N+](=O)[O-])ccc2c1Cl)C(C)(C)C (stereo not drawn),79.7,10,15.2*,2,98.3,98.4,98.3*,1.0,64.8*,113.0,40.8*,88.7,15.9*
COc1ccc(CCCC(=O)N/N=C/c2ccccc2OC)cc1,103.2,10,106.2,3,101.2,98.8,/,/,/,/,/,/,/
CS(=O)(=O)N(CC(=O)Nc1cccnc1)c1ccc2c(c1)OCO2,/,17,/,/,/,/,/,3.7,91.7,79.9,84.2,86.9,77.6
CC(C)COc1ccc(C(=O)N2C(=O)c3ccc(N)cc3C2=O)cc1,99.8,/,91.9,5,88.0,?,/,/,/,/,/,/,/
COc1ccc(-c2[nH]ncc2CN(C)CCN2CCOCC2)cc1F,6.9*,15,-4.7*,-2,-6.3*,-15.3*,/,-1.7,91.3,80.8,86.7,87.4,84.0
CSc1nnnn1-c1c(C)cccc1C,101.3,/,99.6,7,99.2,?,/,/,/,/,/,/,/
CCC(=O)N1CCN(CCN=CC2=C(O)CC(C)(C)CC2=O)CC1,145.5*[activator],26,164.6,10,104.8,106.3,104.8*,0.8,97.1,99.5,99.0,97.5,97.4
Cn1c(=O)c2[nH]c(COc3ccc(C(C)(C)C)cc3)nc2n(C)c1=O,104.2,/,104.8,4,104.8,?,/,/,/,/,/,/,/
CCOC(=O)c1nnsc1N,94.6,/,95.3,6,92.2,?,/,/,/,/,/,/,/
Cc1ccc(S(=O)(=O)N2CCN(S(=O)(=O)c3ccc4c(c3)OCCO4)CC2)cc1,58.1*,24,50.1,8,54.7,52.2,54.7*,-1.6,100.5,103.1,104.2,104.6,105.3
CC(C)(C)c1nnc(NC(=O)CS(=O)(=O)Cc2ccccc2)s1,56.6*,17,61.3,1,86.5,51.4,86.5*,-0.7,103.0,101.7,102.0,100.5,94.5
O=C1OC(/C(=C\Nc2cc(Cl)ccc2O)[N+](=O)[O-])c2ccccc21 (stereo not drawn),100.2,8,98.7,17,103.1,?,/,/,/,/,/,/,/
CCN(CC)CCCNC(=O)C1c2cc(OC)c(OC)cc2C(=O)N(C)C1c1cccs1 (stereo not drawn),153.1*[activator],33,453.6,12,153.1*[activator],130.2,/,-0.9,105.2,98.1,110.3,103.4,103.4
CC1CC(=O)Nc2ccccc2N1C(=O)Nc1ccc(F)cc1 (stereo not drawn),94.5,/,/,/,/,/,/,0.5,100.6,99.3,99.4,98.8,96.6
c1ccc(-c2csc(Nc3ccc4c(c3)OCCO4)n2)cc1,55.3*,11,92.2,4,90.9,50.0*,90.9*,1.2,107.2,109.3,106.3,103.9,115.0
C=CCc1cccc(/C=N/NC(=O)c2ccccc2Br)c1O,31.3*,15,23.5*,2,33.6*,24.6*,/,-1.2,100.6,95.2,96.8,99.8,82.2
CCC(Sc1nc(N)c(NC(=O)c2ccc(OC)cc2)c(=O)[nH]1)C(=O)O (stereo not drawn),98.1,12,95.8,7,96.8,?,/,/,/,/,/,/,/
COc1ccc(-n2c(C)cc(/C=C3/SC(=S)N(C)C3=O)c2C)cc1,2.9*,24,-2.3*,-3,-20.3*,-5.5*,/,3.0,98.6,103.9,97.9,98.2,102.7
CO/N=C/C(=N\Nc1ccc(C)cc1)C(=O)c1ccc(OC)cc1,104.9,14,107.3,10,100.6,105.0,/,/,/,/,/,/,/
COc1ccc(NS(=O)(=O)c2ccc(OCC(=O)N3CCOCC3)cc2)cc1,13.0*,26,11.5*,0,20.8*,15.7*,/,0.4,100.2,77.2,91.5,82.3,89.1
CC(C)C(C)NC(=O)COc1ccc(S(=O)(=O)N2CCOCC2)cc1Cl (stereo not drawn),95.9,14,91.0,18,93.9,?,/,/,/,/,/,/,/
Cc1c(N2C(=O)CSC2c2ccc([N+](=O)[O-])cc2)c(=O)n(-c2ccccc2)n1C (stereo not drawn),115.1,/,164.5,43,163.7*[activator],?,/,0.7,102.5,102.2,101.0,101.2,104.0
CC(C)CC(=O)NC1(C(F)(F)F)C(=O)N(CC(C)C)C2=C1C(=O)CC(C)(C)C2 (stereo not drawn),154.9*[activator],9,167.4,3,164.9*[activator],169.0*[activator],/,0.5,96.4,88.3,93.3,94.0,79.8
Cc1cc(C(=O)Nn2c(C)nc3ccccc3c2=O)ccc1[N+](=O)[O-],98.7,12,95.2,12,95.4,101.2,/,/,/,/,/,/,/
CCCc1cc(C(=O)N2CCN(C(c3ccccc3)c3ccccc3)CC2)no1,102.3,18,101.0,7,98.7,97.0,/,/,/,/,/,/,/
